Columns and labels:
Test in all cases: log2 ratio of Biotin-Ahx-Ub-VS probe labelling (fragment/DMSO); higher = less target engagement (more negative = stronger competition), active = hit call of the paper (q ≤ 0.05, log2 ratio ≤ -1)
Conditions in all cases: compound concentration: 200 uM; treatment time: 3 h
USP42 = molecular target: T1, USP42 (UniProt Q9H9J4)
T1 sequence (whole entry): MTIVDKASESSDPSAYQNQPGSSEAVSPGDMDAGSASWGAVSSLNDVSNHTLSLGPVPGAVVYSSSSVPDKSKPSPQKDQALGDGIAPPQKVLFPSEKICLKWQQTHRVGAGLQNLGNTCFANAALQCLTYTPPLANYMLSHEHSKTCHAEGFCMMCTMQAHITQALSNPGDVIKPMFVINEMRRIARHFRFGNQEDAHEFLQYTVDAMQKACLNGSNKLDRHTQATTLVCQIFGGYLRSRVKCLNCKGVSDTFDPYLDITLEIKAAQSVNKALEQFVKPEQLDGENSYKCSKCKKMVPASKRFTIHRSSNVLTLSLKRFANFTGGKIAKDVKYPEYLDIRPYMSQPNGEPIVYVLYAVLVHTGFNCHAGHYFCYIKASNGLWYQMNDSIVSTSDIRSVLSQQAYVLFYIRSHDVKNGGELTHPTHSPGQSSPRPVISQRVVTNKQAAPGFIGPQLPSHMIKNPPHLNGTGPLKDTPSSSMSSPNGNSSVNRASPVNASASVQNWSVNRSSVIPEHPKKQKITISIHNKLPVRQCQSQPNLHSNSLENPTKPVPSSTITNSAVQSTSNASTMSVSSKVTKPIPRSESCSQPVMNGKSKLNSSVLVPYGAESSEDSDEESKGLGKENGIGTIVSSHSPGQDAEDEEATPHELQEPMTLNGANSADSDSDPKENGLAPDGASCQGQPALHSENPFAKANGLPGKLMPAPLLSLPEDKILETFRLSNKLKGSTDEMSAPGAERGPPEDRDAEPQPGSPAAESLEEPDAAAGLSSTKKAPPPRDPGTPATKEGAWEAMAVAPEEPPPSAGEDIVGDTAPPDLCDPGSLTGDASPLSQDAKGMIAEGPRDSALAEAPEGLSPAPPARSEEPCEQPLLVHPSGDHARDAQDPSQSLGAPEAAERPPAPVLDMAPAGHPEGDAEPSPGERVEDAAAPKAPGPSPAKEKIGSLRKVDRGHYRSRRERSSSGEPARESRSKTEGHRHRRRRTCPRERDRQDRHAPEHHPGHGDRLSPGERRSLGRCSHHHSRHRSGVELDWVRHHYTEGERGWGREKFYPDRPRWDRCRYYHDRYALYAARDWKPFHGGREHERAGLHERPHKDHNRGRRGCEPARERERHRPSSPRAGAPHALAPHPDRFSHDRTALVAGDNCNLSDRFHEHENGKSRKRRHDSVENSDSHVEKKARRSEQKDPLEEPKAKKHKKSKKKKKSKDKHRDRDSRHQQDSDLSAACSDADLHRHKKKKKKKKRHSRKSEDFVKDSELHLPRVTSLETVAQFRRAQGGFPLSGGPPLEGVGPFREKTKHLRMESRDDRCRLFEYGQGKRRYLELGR
How it was run: (§1)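 Fragment (200 µM) or vehicle was incubated for 3 h with triplicate HEK293T lysate samples of 495 µg, which were then treated with Biotin-Ahx-Ub-VS at 0.5 µM final for 1 h. Labelled DUBs were enriched on NeutrAvidin, digested with LysC and trypsin, and analysed by diaPASEF LC-MS/MS. Values are average log2 fragment/vehicle ratios from an unpaired t-test on global-median-normalised Spectronaut label-free quantities, using proteins with ≥2 unique peptides.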

USP46 = USP46 (UniProt P62068)
How it was run: as §1

USP47 = molecular target: T2, USP47 (UniProt Q96K76)
T2 sequence (whole entry): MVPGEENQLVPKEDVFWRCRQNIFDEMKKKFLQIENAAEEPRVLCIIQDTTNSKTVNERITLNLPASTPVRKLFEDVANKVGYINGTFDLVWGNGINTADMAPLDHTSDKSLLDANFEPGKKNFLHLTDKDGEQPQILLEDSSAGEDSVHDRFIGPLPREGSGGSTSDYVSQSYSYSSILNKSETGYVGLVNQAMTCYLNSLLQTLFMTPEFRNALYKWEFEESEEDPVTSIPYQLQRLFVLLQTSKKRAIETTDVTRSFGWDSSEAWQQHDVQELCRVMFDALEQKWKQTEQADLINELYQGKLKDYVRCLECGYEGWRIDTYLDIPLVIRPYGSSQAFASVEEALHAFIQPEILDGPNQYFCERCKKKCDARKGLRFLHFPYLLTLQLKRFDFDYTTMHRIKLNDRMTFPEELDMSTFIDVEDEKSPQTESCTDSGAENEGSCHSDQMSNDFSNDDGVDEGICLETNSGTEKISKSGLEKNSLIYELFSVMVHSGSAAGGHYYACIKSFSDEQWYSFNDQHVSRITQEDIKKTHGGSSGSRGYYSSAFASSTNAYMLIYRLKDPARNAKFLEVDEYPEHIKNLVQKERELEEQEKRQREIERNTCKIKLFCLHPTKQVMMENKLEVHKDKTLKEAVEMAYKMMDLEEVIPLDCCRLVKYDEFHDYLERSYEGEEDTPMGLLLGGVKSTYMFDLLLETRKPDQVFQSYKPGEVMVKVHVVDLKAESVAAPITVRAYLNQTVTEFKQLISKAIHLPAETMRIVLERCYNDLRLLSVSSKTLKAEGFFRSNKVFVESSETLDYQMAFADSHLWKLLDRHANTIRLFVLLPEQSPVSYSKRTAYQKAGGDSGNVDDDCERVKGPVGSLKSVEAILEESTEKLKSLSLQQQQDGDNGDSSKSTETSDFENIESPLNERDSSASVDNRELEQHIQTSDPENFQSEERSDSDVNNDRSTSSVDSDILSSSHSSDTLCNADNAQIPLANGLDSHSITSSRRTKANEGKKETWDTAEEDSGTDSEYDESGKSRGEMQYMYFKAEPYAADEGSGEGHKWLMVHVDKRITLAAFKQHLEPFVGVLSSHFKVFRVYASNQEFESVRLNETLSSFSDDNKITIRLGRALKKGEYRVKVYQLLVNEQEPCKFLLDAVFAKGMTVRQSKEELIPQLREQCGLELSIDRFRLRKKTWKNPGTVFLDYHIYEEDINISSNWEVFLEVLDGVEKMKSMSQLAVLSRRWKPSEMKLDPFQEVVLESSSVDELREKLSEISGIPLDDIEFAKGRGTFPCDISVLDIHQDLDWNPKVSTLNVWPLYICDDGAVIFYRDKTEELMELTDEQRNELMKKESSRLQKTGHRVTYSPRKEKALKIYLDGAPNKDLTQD
How it was run: as §1

USP48 = molecular target: T3, USP48 (UniProt Q86UV5)
T3 sequence (whole entry): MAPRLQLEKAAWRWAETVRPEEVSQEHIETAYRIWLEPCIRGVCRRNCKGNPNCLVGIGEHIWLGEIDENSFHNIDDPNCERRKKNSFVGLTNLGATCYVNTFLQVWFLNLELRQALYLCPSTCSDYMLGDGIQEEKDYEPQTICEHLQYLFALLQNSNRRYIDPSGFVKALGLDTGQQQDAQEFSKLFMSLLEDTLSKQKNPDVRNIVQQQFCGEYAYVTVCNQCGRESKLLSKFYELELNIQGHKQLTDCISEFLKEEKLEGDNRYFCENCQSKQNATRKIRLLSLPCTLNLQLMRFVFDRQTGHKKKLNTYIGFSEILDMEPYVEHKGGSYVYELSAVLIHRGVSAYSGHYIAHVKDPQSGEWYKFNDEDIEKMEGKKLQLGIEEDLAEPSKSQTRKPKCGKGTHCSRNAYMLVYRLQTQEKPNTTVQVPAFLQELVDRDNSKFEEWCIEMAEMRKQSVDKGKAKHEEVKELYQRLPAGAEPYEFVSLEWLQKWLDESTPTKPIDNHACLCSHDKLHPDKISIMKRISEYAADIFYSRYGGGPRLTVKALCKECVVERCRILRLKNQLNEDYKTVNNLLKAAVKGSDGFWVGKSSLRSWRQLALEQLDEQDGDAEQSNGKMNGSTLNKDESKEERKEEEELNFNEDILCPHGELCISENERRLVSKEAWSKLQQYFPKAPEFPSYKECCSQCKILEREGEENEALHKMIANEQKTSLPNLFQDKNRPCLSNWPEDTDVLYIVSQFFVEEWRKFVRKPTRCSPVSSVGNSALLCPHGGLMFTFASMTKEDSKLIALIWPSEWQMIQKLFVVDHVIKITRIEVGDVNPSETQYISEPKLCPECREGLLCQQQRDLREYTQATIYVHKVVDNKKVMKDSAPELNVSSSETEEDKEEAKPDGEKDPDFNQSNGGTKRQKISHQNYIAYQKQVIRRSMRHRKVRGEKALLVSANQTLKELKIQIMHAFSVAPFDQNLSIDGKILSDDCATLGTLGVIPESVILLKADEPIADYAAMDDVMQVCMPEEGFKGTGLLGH
How it was run: as §1

USP5 = molecular target: T4, USP5 (UniProt P45974)
T4 sequence (whole entry): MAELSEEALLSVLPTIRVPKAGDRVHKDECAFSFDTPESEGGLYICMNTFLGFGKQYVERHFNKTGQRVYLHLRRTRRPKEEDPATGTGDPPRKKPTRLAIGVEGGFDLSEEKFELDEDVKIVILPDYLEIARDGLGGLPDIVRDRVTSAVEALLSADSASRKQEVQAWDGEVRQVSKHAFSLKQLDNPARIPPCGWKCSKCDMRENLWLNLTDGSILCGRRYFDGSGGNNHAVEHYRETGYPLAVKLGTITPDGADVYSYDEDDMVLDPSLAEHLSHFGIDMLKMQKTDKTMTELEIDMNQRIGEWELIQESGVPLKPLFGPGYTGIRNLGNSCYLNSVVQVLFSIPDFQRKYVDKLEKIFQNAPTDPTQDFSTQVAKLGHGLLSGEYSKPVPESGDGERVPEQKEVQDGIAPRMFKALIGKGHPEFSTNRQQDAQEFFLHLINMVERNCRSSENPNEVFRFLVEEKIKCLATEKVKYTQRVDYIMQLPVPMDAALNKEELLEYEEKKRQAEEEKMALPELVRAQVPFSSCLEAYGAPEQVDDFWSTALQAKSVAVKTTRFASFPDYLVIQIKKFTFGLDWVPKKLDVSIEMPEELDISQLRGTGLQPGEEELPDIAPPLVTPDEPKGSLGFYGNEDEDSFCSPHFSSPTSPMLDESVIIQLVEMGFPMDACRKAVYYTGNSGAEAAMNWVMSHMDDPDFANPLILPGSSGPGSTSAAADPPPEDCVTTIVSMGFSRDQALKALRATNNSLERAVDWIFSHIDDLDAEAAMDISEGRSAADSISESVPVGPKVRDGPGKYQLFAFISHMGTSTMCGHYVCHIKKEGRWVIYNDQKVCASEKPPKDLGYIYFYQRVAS
How it was run: as §1

USP54 = USP54 (UniProt Q70EL1)
How it was run: as §1

USP7 = USP7 (UniProt Q93009)
How it was run: as §1

USP8 = molecular target: T5, USP8 (UniProt P40818)
T5 sequence (whole entry): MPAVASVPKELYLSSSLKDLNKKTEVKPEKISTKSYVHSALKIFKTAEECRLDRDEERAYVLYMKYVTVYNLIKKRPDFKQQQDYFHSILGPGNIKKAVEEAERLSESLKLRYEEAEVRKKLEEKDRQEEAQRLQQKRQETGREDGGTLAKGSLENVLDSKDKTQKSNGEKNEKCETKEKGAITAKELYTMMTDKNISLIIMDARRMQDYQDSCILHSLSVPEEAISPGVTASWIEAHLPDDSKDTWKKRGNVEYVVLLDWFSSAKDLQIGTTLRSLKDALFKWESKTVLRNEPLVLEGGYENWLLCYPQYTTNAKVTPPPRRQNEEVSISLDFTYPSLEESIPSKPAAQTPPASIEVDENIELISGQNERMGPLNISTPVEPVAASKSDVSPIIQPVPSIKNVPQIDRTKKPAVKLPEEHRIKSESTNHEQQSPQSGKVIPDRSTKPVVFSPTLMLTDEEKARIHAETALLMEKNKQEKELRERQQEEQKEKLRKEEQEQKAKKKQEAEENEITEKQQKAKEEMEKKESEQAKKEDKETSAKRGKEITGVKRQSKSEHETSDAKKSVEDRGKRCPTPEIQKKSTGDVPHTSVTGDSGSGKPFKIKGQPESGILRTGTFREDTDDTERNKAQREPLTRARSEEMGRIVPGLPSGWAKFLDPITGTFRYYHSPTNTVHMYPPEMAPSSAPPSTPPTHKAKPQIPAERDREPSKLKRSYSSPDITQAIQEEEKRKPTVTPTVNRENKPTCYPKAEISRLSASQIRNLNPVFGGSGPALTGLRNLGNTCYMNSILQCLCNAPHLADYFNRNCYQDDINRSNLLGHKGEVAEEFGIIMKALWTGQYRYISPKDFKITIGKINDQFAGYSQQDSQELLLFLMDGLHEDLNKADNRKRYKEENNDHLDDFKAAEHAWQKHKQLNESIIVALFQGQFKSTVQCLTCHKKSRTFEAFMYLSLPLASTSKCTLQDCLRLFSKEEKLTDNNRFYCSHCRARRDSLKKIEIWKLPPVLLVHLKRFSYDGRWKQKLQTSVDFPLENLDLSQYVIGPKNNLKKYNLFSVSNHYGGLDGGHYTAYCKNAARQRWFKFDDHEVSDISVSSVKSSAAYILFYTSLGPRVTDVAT
How it was run: as §1

Measured: log2 ratio of Biotin-Ahx-Ub-VS probe labelling

Chain of USP7 (Q93009 whole entry, looked up): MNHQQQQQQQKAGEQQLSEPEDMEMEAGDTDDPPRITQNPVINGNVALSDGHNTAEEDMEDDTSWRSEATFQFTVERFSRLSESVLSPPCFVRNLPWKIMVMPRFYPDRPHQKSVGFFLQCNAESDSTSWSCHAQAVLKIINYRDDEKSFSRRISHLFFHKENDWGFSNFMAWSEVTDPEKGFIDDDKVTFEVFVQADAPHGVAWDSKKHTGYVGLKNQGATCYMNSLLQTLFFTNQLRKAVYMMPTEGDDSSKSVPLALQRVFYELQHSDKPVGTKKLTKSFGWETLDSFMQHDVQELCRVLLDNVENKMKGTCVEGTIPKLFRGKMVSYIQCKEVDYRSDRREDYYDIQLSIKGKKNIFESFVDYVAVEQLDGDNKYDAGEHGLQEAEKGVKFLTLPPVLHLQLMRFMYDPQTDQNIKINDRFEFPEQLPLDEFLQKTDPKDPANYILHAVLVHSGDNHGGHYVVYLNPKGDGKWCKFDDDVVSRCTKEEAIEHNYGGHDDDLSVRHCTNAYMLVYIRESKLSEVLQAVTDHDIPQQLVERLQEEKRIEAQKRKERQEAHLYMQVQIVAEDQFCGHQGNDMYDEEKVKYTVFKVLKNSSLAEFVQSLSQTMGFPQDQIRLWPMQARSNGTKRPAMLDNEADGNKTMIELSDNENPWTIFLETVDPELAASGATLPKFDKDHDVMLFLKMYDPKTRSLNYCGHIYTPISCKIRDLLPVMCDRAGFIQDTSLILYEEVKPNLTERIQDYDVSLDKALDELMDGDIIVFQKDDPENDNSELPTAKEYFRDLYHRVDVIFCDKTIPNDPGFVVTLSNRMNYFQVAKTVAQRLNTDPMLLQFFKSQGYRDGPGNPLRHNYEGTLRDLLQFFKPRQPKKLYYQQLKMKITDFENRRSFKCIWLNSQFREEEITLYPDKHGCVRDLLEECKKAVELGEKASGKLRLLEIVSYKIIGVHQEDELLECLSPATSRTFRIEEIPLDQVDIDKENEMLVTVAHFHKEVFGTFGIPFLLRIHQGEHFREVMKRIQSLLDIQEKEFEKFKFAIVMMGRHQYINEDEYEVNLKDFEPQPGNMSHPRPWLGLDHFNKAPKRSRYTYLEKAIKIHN
Chain of USP54 (Q70EL1 whole entry): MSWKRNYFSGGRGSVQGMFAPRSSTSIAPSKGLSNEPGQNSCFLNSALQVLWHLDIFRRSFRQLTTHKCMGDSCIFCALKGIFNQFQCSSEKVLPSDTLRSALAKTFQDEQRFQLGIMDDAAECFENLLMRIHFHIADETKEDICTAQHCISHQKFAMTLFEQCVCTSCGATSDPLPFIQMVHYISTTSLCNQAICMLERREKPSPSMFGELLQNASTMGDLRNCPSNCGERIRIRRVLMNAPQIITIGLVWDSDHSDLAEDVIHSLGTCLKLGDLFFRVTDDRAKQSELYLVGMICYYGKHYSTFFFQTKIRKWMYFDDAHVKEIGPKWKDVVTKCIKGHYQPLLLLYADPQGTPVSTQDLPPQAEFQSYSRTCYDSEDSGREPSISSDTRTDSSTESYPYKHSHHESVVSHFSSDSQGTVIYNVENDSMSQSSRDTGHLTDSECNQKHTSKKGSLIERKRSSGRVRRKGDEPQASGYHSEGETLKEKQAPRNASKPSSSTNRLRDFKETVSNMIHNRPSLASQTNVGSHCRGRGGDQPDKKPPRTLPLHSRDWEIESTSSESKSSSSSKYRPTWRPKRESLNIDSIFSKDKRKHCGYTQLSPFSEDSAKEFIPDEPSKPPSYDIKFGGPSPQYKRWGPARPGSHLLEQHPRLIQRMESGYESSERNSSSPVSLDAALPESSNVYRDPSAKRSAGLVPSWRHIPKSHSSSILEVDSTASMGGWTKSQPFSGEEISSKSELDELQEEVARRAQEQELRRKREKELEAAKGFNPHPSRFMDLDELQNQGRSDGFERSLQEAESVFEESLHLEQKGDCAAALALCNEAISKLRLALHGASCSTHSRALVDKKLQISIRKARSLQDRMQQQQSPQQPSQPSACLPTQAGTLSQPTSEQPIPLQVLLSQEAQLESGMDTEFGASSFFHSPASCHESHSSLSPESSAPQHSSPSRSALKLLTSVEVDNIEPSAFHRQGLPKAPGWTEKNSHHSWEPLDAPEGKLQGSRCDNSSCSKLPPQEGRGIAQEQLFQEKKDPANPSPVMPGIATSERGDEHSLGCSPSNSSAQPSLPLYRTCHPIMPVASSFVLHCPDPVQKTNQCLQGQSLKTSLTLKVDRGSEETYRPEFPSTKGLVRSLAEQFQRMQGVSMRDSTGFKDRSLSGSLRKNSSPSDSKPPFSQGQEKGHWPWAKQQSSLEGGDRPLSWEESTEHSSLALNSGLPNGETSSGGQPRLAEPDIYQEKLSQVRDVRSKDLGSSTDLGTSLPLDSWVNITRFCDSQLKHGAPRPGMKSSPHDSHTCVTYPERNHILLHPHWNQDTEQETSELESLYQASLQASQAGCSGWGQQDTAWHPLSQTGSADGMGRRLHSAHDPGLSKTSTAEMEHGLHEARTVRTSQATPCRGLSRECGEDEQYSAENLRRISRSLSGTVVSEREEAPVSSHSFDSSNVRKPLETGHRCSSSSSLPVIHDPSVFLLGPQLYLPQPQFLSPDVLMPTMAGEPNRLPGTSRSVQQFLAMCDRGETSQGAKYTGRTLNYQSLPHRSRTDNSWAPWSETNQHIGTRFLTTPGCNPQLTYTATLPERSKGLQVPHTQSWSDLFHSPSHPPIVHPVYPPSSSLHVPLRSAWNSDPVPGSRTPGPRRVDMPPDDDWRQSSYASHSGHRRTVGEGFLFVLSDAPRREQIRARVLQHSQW
Chain of USP46 (P62068 whole entry): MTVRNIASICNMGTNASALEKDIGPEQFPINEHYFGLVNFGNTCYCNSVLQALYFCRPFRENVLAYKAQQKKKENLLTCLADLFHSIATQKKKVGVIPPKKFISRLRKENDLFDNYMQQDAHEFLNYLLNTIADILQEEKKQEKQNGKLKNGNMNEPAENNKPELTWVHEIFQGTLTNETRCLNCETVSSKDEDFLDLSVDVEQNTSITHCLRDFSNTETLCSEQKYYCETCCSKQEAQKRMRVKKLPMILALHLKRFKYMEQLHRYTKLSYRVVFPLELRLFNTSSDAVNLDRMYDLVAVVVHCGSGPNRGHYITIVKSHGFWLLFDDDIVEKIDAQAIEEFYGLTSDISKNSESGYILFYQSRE

Cc1ccc(CNC(=O)CCl)nc1C.Cl
inactive: USP42 0.369 | USP46 0.12 | USP47 0.076 | USP48 -0.13 | USP5 -0.461 | USP54 -0.18 | USP7 -0.299 | USP8 -0.217
